Results taken from PubChem BioAssay (NCI).
About 83,000 compounds went through this panel and 20% of them were active in at least one assay; those are over-represented in the sample as a whole.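 Results are percent growth after 48 hours of single-concentration exposure. 100 means growth as in untreated cells, lower positive values show inhibition; negative values down to -100 show cell death.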 A number with no mark means an inactive call. Activity calls are given as the source filed them. Rule for the calls: active = growth percent below 10; inactive = the rest.

Tests used:
Experiment in all cases: NCI-60 one-dose screen, 48 h (100 = growth as untreated, 0 = no growth, -100 = all killed)
Settings in all cases: 10 µM unless noted
NCI-H23 lung = system: NCI-H23 lung
NCI-H226 lung = system: NCI-H226 lung
NCI-H322M lung = system: NCI-H322M lung
HOP-62 NSCLC = system: HOP-62 NSCLC
NCI-H460 lung = system: NCI-H460 lung
HOP-92 NSCLC = system: HOP-92 NSCLC
NCI-H522 lung = system: NCI-H522 lung
A549/ATCC NSCLC = system: A549/ATCC NSCLC
786-0 renal = system: 786-0 renal
COLO 205 colon = system: COLO 205 colon
DU-145 prostate = system: DU-145 prostate
K-562 leukemia = system: K-562 leukemia
MALME-3M melanoma = system: MALME-3M melanoma
MDA-MB-231 breast = system: MDA-MB-231 breast
RXF 393 renal = system: RXF 393 renal
SF-268 CNS = system: SF-268 CNS
SF-295 CNS = system: SF-295 CNS
SF-539 CNS = system: SF-539 CNS
UACC-257 melanoma = system: UACC-257 melanoma

SMILES	growth (NCI-H23 lung)	growth (NCI-H226 lung)	growth (NCI-H322M lung)	growth (HOP-62 NSCLC)	growth (NCI-H460 lung)	growth (HOP-92 NSCLC)	growth (NCI-H522 lung)	growth (A549/ATCC NSCLC)	growth (786-0 renal)	growth (COLO 205 colon)	growth (DU-145 prostate)	growth (K-562 leukemia)	growth (MALME-3M melanoma)	growth (MDA-MB-231 breast)	growth (RXF 393 renal)	growth (SF-268 CNS)	growth (SF-295 CNS)	growth (SF-539 CNS)	growth (UACC-257 melanoma)
Cc1cc(SC#N)ncn1	103%	99%	103%	98.2%	99.5%	106%	92.3%	93.5%	109%	115%	112%	95.1%	100%	93.3%	105%	111%	128%	103%	103%
CC(=O)O.CC(=O)O.O.[Fe]	106%	101%	111%	103%	107%	99.8%	90%	99.1%	112%	101%	105%	139%	91.5%	99.2%	110%	95.1%	127%	103%	103%
CC1(C)CC[C@]2(C(=O)OC(=O)[C@]34CCC(C)(C)C[C@@H]3C3=CC[C@@H]5[C@@]6(C)CCC(=O)C(C)(C)[C@@H]6CC[C@@]5(C)[C@]3(C)CC4)CC[C@]3(C)C(=CC[C@@H]4[C@@]5(C)CCC(=O)C(C)(C)[C@@H]5CC[C@]43C)[C@H]2C1	58.9% [100 µM]	68.1% [100 µM]	86.9% [100 µM]	74.7% [100 µM]	58.3% [100 µM]	45.6% [100 µM]	56.2% [100 µM]	76.5% [100 µM]	64.1% [100 µM]	88.6% [100 µM]	77.4% [100 µM]	36.4% [100 µM]	81.2% [100 µM]	45.7% [100 µM]	62.6% [100 µM]	63.4% [100 µM]	76.5% [100 µM]	61.6% [100 µM]	69% [100 µM]
Cn1cc(-c2noc(-c3cn(C)c4ncc(Br)cc34)n2)c2cc(Cl)ccc21	75.1%	88%	47.4%	50.5%	25.8%	76.7%	63.1%	96.6%	53.7%	66.4%	87%	66.3%	35.4%	57.2%	105%	59.1%	63%	48.9%	99.2%
Fc1ccc(NC(=S)c2ccccc2)cc1	104%	99.1%	106%	113%	107%	86.5%	96.3%	98.8%	99.5%	113%	106%	105%	96.2%	102%	109%	99%	95.8%	97.6%	98.9%
CNC(=O)c1cc(Oc2cccc3nc(NC(=O)Nc4cc(C(F)(F)F)cc(C(F)(F)F)c4)ccc23)ccn1	50.8%	43.1%	25.5%	6.73% (active)	34.9%	-23.7% (active)	24.3%	18.6%	-35.6% (active)	53.9%	45.4%	71.9%	21.3%	23.3%	27.5%	36.1%	30.3%	38.9%	57.7%
CC(C)C1=NOC(=O)C1=Cc1cn(-c2ccccc2)nc1-c1cccc([N+](=O)[O-])c1	91.9%	102%	98.1%	99.1%	87.9%	88.8%	74.7%	97%	76.7%	109%	84.9%	33.4%	109%	93.1%	68.9%	94.1%	99.1%	98.1%	104%
COc1cc(C)cc2oc3oc(=O)c(-c4nc5ccccc5s4)cc3c(=O)c12	96.9%	87.5%	90%	91.6%	84.1%	76.1%	95.7%	109%	105%	110%	98.8%	99.8%	94%	95.1%	77.5%	96.6%	98.9%	83.7%	109%
CCOC(CNC(=O)c1cccc([N+](=O)[O-])c1)OCC	85.7%	89.8%	109%	108%	101%	96.7%	64.2%	83.7%	101%	108%	100%	94%	96.8%	92.9%	65.7%	93.6%	91.2%	96.9%	83.2%
O=C(NCCCCCCCNC(=O)OCc1ccc2c(Cl)cc(Cl)c(O)c2n1)OCc1ccc2c(Cl)cc(Cl)c(O)c2n1	-52.3% (active)	-50.3% (active)	31%	-56.8% (active)	-31.3% (active)	-75% (active)	-55.6% (active)	-68.7% (active)	-62.7% (active)	-75.9% (active)	-87.3% (active)	2.04% (active)	-87.4% (active)	-72% (active)	-90.1% (active)	-58.8% (active)	1.17% (active)	-96.6% (active)	-41.6% (active)
CC1Cc2c(Cl)ncnc2N(C)c2ccccc21 (stereo unspecified)	18.6%	1.16% (active)	26.8%	22.8%	21.2%	26%	57.7%	16.6%	4.7% (active)	-81.1% (active)	65.6%	37.6%	0.822% (active)	-33.8% (active)	13.6%	24.4%	19.9%	33%	11.5%
Cc1cc(-c2ccc(N=Nc3c(S(=O)(=O)O)cc4cc(S(=O)(=O)O)cc(N)c4c3O)c(C)c2)ccc1N=Nc1cc(S(=O)(=O)O)c2ccccc2c1O	92.2%	90%	86.5%	93.8%	107%	89.6%	101%	97.2%	104%	110%	112%	98%	89%	92.4%	107%	95.6%	103%	88.4%	97.7%
CCCCCCCCCCCCCCCCCCNC(=S)N/N=C/c1ccc(OC)c(OC)c1	93.9%	99.2%	98.7%	98.6%	103%	69.4%	94.6%	98.3%	102%	104%	102%	98.8%	87.4%	92.7%	110%	98.7%	95.7%	93.6%	100%
O=c1[nH]c(CN2CCN(c3cccc(Cl)c3)CC2)nc2cc(Cl)ccc12	84.9%	87.6%	113%	89.7%	104%	105%	66.6%	88.9%	90%	106%	101%	97.9%	108%	104%	90.3%	99.3%	100%	94.2%	59.9%
